This is one part of a sample in which hits are shown more often than they occur.
ClpP mod: qHTS Assay for Activators of ClpP. Potency, µM (titrated, usually from 57.5 µM), inactives show at the top dose activity change, negative = active. AID 651965, 2013. actives 1.9% (n = 340,000). ATP-dependent Clp protease proteolytic subunit (Bacillus subtilis (strain 168)), P80244. purified B. subtilis ClpP, FRET peptide cleavage, 20 min; active means well fitted falling curve with a large enough effect; inconclusive means small, poorly fitted or top-dose-only effect; inactive means no such curve, though single readings can be large or run the other way; further: potency means the concentration at half of the fitted maximal effect; the source files actives as falling curves though it sought activators and does not explain the sign; nearly all actives have a fitted effect of over 65% in size
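Purified B. subtilis ClpP, 10 microg/mL final in Tris/HCl pH8 with KCl, BSA, glycerol and Tween-20, cleaved an Abz/nitrotyrosine-quenched decapeptide. Fluorescence (ex 320, em 430) was read at 0 and 20 min at room temperature. Delta was normalized to 5.8 microM ADEP and DMSO/no-enzyme controls.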
CBFb RUNX1 block: qHTS Assay for Compounds Blocking the Interaction Between CBF-beta and RUNX1 for the Treatment of Acute Myeloid Leukemia; AlphaScreen CBFb-His/RUNX1-biotin binding, biochemical; Potency, µM (highest dose often 59.8 µM), for inactives: at the highest dose activity, negative = inhibition, usual class: inhibitors; 230,000 tested, under 10 active; AID 1477, 2009; active means well fitted curve in the direction sought with a large enough effect; inconclusive means small, poorly fitted or top-dose-only effect, or effect the other way, or another doubt; inactive means no such curve, though single readings can be large or run the other way; further: % of control where 0% means no effect
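CBF-beta (His) and RUNX1 (biotin), 30 nM each; 20 min preassociation; + compound, 15 min; + beads 50 ng each (Ni, streptavidin), 90 min; RT; AlphaScreen read.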
Rango release inh: qHTS Assay for Inhibitors of RanGTP induced Rango (Ran-regulated importin-beta cargo) - Importin beta complex dissociation | actives 0.071% (n = 340,000) | Potency, µM (highest dose often 46.1 µM), for inactives: top-dose activity change, negative = inhibition | Snurportin-1 (Homo sapiens) + GTP-binding nuclear protein Ran (Homo sapiens) + Importin … | Biochemical FRET Rango-importin beta, RanGTP-induced dissociation; further: potency means the concentration at half of the fitted maximal effect; % of control where 0% means no effect; nearly all actives have a fitted effect of over 45% in size
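Recombinant Rango FRET biosensor (EYFP–snurportin 1 IBB–cerulean CFP10) at 0.1 uM premixed with 0.25 uM importin beta in PBS, 1 mM DTT, 0.02% Tween-20, 0.1% BSA. Compound added 5 min; RanGTP-RCC1 (0.6 uM Ran, 2 mM GTP, 0.2 uM RCC1) then triggers release, read at 45 min.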
MBNL1 CUG block: qHTS Assay for Inhibitors of MBNL1-poly(CUG) RNA binding. Muscleblind-like protein 1 (Homo sapiens), Q9NR56. TR-FRET MBNL1-His/biotin-(CUG)12 binding, 665/545 ratio. Potency, µM (series often up to 57.5 µM), inactives show top-dose activity change, negative = inhibition, usual class: inhibitors. actives 0.036% (n = 280,000); active means well fitted inhibition curve with a large enough effect in the signal ratio, with a control signal flat, not every such curve was filed as active; inconclusive means small, poorly fitted or top-dose-only effect, or effect the other way, or a change in a side signal; inactive means no such curve, though single readings can be large or run the other way; the % refers to the signal ratio; further: potency means the concentration at half of the fitted maximal effect; on the % scale 0 is the no-effect control and ±100 the full control effect
Target sequence (Q9NR56 whole entry, looked up): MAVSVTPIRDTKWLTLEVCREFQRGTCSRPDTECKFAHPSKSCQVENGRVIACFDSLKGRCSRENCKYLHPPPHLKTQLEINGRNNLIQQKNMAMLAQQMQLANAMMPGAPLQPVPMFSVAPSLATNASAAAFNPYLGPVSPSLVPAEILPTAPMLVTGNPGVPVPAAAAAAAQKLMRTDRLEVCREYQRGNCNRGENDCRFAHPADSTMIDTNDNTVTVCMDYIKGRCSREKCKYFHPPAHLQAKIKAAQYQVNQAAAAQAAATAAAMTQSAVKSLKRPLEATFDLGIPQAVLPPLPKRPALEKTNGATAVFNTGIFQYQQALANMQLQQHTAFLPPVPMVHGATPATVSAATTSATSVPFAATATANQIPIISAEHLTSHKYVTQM
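TR-FRET between His-tagged MBNL1 and biotin-(CUG)12 RNA, detected with Tb anti-His antibody (0.055 ng/ul) and streptavidin-XL665 (5 nM), 60 min at room temperature. Compounds titrated 92 nM to 58 uM; 665/545 nm ratio normalized to buffer and complex controls.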
Rango complex inh: qHTS Assay for Inhibitors of Rango (Ran-regulated importin-beta cargo) - Importin beta complex formation. Importin subunit beta-1 (Homo sapiens), Q14974. Potency, µM (doses to about 92.2 µM), without a hit: at the top dose inhibition of complex formation. actives 0.031% (n = 340,000). Rango CFP/YFP FRET sensor + importin beta, 45 min;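 further: potency means the concentration at half of the fitted maximal effect; 0% = DMSO wells and 100% = buffer wells lacking importin beta; nearly all actives have a fitted effect of over 15% in size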
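FRET biosensor Rango (snurportin 1 IBB between N-terminal EYFP and C-terminal Cerulean), 50 nM in PBS/1 mM DTT/0.02% Tween-20/0.1% BSA, preincubated 5 min RT with compound; 0.125 microM importin beta added, 45 min RT, CFP/YFP FRET ratio read.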
* marks the source's active call; other numbers are inactive results. Unless noted, the call rests on the fitted dose curve.

For Cc1ccc(NC(=O)Cn2c(/C=C/c3ccccc3)nc3ccccc32)cc1C the results were ClpP mod 28µM*, CBFb RUNX1 block 7%, Rango release inh -6%, MBNL1 CUG block -1% and Rango complex inh -1%.
For Cc1ccc(NC(=O)COC(=O)c2ccco2)cc1 the results were ClpP mod -2%, CBFb RUNX1 block 6%, Rango release inh 15%, MBNL1 CUG block -3% and Rango complex inh -4%.
Cc1c(O)ccc2c3c(c(=O)oc12)CCC(C)C3 (stereo unspecified) was read as ClpP mod 25µM*, CBFb RUNX1 block 0%, Rango release inh inconclusive, MBNL1 CUG block -8% and Rango complex inh inconclusive.
Screening O=c1[nH]c(NNC(=S)NCc2ccccc2)nc2c1C1(CCCCC1)Cc1ccccc1-2 returned ClpP mod 16µM*, CBFb RUNX1 block -7%, Rango release inh -5%, MBNL1 CUG block -17% and Rango complex inh 4%.
For CC(=O)N(C(C)=O)c1nc(-c2ccccc2)cn1/N=C/c1ccccc1 the results were ClpP mod 32µM*, CBFb RUNX1 block 4%, Rango release inh -9%, MBNL1 CUG block 11% and Rango complex inh 2%.
`CCC(=O)NC(c1ccccc1Cl)c1c(O)ccc2ccccc12` (stereo unspecified) gave ClpP mod -27%, CBFb RUNX1 block -6%, Rango release inh 9%, MBNL1 CUG block inconclusive and Rango complex inh 0%.
Screening O=C(Nc1ccc(-c2nc3ccccc3o2)cc1)c1ccc2c(c1)OCO2 returned ClpP mod 32µM*, CBFb RUNX1 block 1%, Rango release inh -4%, MBNL1 CUG block 25% and Rango complex inh 0%.
For COc1ccc(-c2c(C)oc3c(CN4CCN(CCO)CC4)c(O)ccc3c2=O)cc1OC the results were ClpP mod 22µM*, CBFb RUNX1 block -4%, Rango release inh 6%, MBNL1 CUG block -2% and Rango complex inh 6%.
For COC(=O)c1c(NC(=O)CSc2nnc3ccccn23)sc2c1CCC2 the results were ClpP mod 28µM*, CBFb RUNX1 block 6%, Rango release inh -14% and Rango complex inh -1%.
Screening Cc1ccc(-c2noc(-c3ccccc3NC(=O)C3CC(=O)N(c4ccccc4C)C3)n2)cc1 (stereo unspecified) returned ClpP mod -20%.
For CCCCn1c(-c2ccco2)n[nH]c1=S the results were ClpP mod 22µM*, CBFb RUNX1 block inconclusive, Rango release inh -8%, MBNL1 CUG block -10% and Rango complex inh inconclusive.
Screening O=C(Nc1ccc(F)cc1)Nc1cccc(Br)c1 returned ClpP mod 0%, Rango release inh 37% and Rango complex inh 3%.
Screening Oc1ccc(C2Nc3cccc4cccc(c34)N2)c(O)c1 returned ClpP mod 32µM*, CBFb RUNX1 block -8%, Rango release inh 0%, MBNL1 CUG block 27% and Rango complex inh 2%.
Cc1c(F)cccc1NC(=O)CCC(=O)O was read as ClpP mod -5%, CBFb RUNX1 block 5%, Rango release inh 5%, MBNL1 CUG block 1% and Rango complex inh -3%.
CCC1(CC)Cc2ccccc2-c2nc(NCCCO)[nH]c(=O)c21 was read as CBFb RUNX1 block 2%, Rango release inh 7%, MBNL1 CUG block 5% and Rango complex inh -2%.
Screening Cc1c(F)cccc1NC(=O)CCCCCC1NC(=O)NC1C (stereo unspecified) returned ClpP mod inconclusive, Rango release inh 11%, MBNL1 CUG block 0.28µM* and Rango complex inh 4%.
Screening COc1cccc(N2CCN(C(=O)c3ccc4c(=O)n(CCc5ccccc5)c(=O)[nH]c4c3)CC2)c1 returned ClpP mod 0%.
Screening Cc1ccccc1-c1nc(C#N)c(N2CCC(C)CC2)o1 returned ClpP mod 4%, Rango release inh 23%, MBNL1 CUG block 4% and Rango complex inh 0%.
`Nc1ncnc2oc(-c3ccoc3)c(-c3ccco3)c12` gave ClpP mod 4%.
For CCOCCCNc1nc2ccccc2n2c(CC)nnc12 the results were ClpP mod -9%.
